The whole screen tested about 290,000 compounds, of which about 27,000 (9.3%) were called active. The sample holds actives, similar compounds and a random draw of the others, so the mix is not that of the screen. A number with no mark means an inactive call. No stated cut-off is given here; in the data, active means inhibition mostly above about 28% (no sharp cut-off); inactive means mostly below about 43%.

The experiment is described as follows: A qHTS for Small Molecule Inhibitors of Shiga Toxin. Further: 0% is about no effect. Conditions: Vero cells, Shiga toxin protein synthesis inhibition reporter; at 38.7 µM, active compounds read high. For orientation: qHTS replaces the single test concentration by a dilution series.
In the case of `COc1ccc(/C=C/C(=O)Nc2ccc(C)cc2)cc1S(=O)(=O)N1CCOCC1`, the inhibition is 20.7%.
Consider `CN(C)c1ccc(-n2cccc2/C=N/n2cnnc2)cc1`, for which the inhibition is 61% (active).
The same measure for `O=C(NCCCc1ccccc1)C1CCC(=O)N(CCc2ccc(Cl)cc2)C1` (stereo not drawn): 35.2% (active); for `O=C(NCc1ccccc1)C1CCN(C(=O)Cc2ccccc2)CC1`: -23.8%; for `O=C(NCc1cccs1)C1CCN(S(=O)(=O)c2ccc(Cl)cc2)CC1`: -3.28%.
The same measure for `Cc1ccc(NC(=S)Nc2ccc(F)cc2)cc1`: 27.7%; for `COc1cccc(NC(=S)NCc2ccccn2)c1`: 60.7% (active); for `Cc1ccc(N(C(=O)CNC(=O)c2ccco2)C(C(=O)NC2CCCC2)c2ccncc2)cc1` (stereo not drawn): -7.6%.
In the case of `COc1cccc(C(=O)c2sc3nc(-c4ccccc4)cc(C(F)(F)F)c3c2N)c1`, the inhibition was -1.9%.
The same measure for `N#Cc1ccc(C2N=C(c3ccccc3)NO2)cc1` (stereo not drawn): 89.5% (active); for `Cc1ccc(NC(=O)c2sccc2C)cc1[N+](=O)[O-]`: 87.3% (active).
The same measure for `CCOC(=O)Cc1ncccc1C(=O)Nc1ccc(OC)cc1`: 6.55%; for `O=C(NCc1ccco1)/C(=C\c1cccc([N+](=O)[O-])c1)NC(=O)c1ccco1`: 2.57%; for `O=Cc1cn(-c2ccccc2)nc1-c1ccccn1`: 16.4%.
The same measure for `COc1ccc(CNC(=O)c2c[nH]c3c(OC)cc(OC)cc3c2=O)cc1`: -11.7%; for `COc1ccc(C2CC(c3ccccc3)=NN2C(=O)c2ccc(Cl)c([N+](=O)[O-])c2)cc1` (stereo not drawn): -3.59%; for `COC(=O)COc1ccc2c(=O)c(Oc3ccccc3Br)coc2c1`: -7.5%.
For the compound `Cc1cccc(N2C(=O)N3[C@H](c4ccc(F)cc4)[C@@H]4C(=O)N(C5CCCCC5)C(=O)[C@@H]4[C@]3(Cc3ccccc3)C2=O)c1`, the inhibition was -2.98%.
With `COc1ccc(Cl)cc1C(=O)Nc1ccc(N(C)C(C)=O)cc1`, the inhibition was 22.6%.
The same measure for `CC(C)c1ccc(Nc2ncccc2C#N)cc1`: 52.3% (active).
The same measure for `CC(=O)Nc1cccc(-c2csc(Nc3cccc(C)n3)n2)c1`: 103% (active).
The same measure for `Cc1ccc(-c2cn(S(=O)(=O)c3cccc([N+](=O)[O-])c3)nc2N)cc1`: 13.5%; for `COc1ccc(-c2cc(C(=O)NC(Cc3c[nH]c4ccccc34)C(=O)O)c(C)o2)cc1OC` (stereo not drawn): 29.3% (active).
For `COc1ccc(OC)c(CNC(=O)Cn2nc(C)c3c(C)n(-c4ccc(C)cc4)nc3c2=O)c1`, the inhibition was 26.2%.
The same measure for `COCCn1c(N)c(NCc2ccccc2)c(=O)[nH]c1=O`: -3.86%; for `CC(O)C(NS(=O)(=O)c1ccc(Cl)cc1)C(=O)OCc1cc([N+](=O)[O-])cc2c1OCOC2` (stereo not drawn): -12.1%.
Turning to `CN(C)c1nnnn1-c1ccc(Cl)cc1`, the inhibition is 32.8%.
The same measure for `COc1ccc(NS(=O)(=O)c2ccc(NC(C)=O)cc2)cc1OC`: -6.59%.
The same measure for `Cc1cc(C)c2oc(C(=O)Nc3ccc(S(=O)(=O)Nc4nccc(C)n4)cc3)cc(=O)c2c1`: 2.27%.
Consider `COc1ccc(C(=O)CSc2nnc(-c3ccco3)o2)cc1`, for which the inhibition was 10.9%.
The same measure for `CCCn1c(C2CCCN2c2nc(-c3ccc(C)cc3)cs2)nc2cc(Cl)c(N3CCCCC3)cc21` (stereo not drawn): 26.1%; for `COc1ccc(NC(=O)CC2C(=O)NC3CCCCC3N2C(=O)c2ccc(F)cc2)cc1` (stereo not drawn): -4.42%; for `CCOc1ccc(S(=O)(=O)N2CCC(C(=O)NCc3ccccn3)CC2)cc1Cl`: 3.21%.
The same measure for `COc1ccc(-c2nnc(NC(=O)CS(=O)(=O)c3ccc(Cl)cc3)o2)c(OC)c1`: 3.54%; for `CC(C(=O)NCCc1ccc(S(N)(=O)=O)cc1)N1C(=O)CC(C)(C)Sc2ccccc21` (stereo not drawn): -10.5%.
The same measure for `Cc1ccc(NC(=O)CC(=O)Nc2ccc(C)cc2)cc1`: -2.71%.
`CC(=O)Nc1ccc(C(=O)N(C2=NC(C)CS2)c2ccc(Cl)cc2)cc1` (stereo not drawn): the inhibition was 32.9%.
The same measure for `CCOc1ccc(/C=C2\SC(=S)N(NC(=O)c3ccncc3)C2=O)cc1OC`: -10.1%; for `COc1cc(CN2CCC(n3nccc3NC(=O)CCCc3ccccc3)CC2)ccc1O`: 7.77%.
Turning to `CN(c1ccccc1)S(=O)(=O)c1ccc2[nH]c(=O)[nH]c2c1`, the inhibition is 21.5%.
The same measure for `O=C(NCCc1c[nH]c2ccccc12)c1cccc(Br)c1`: 22.8%; for `CCOC(=O)c1cn(Cc2cccc(C)c2)nn1`: 1.57%.
Turning to `O=C(c1cc(COc2cccc(C(F)(F)F)c2)on1)N1CCSCC1`, the inhibition was 26.5%.
As for `C=CCn1c(SCc2ccccc2)nc2c1c(=O)[nH]c(=O)n2C`, the inhibition is -10.2%.
The same measure for `Cc1cccc(NC(=O)CSCC(=O)Nc2nnc(C3CC3)s2)c1`: 14.9%; for `CO/N=C/CC(=O)c1ccc(OC)cc1`: 91.1% (active); for `O=C(Nc1cccc(Cl)c1N1CCOCC1)c1ccc2c(c1)OCCO2`: 121%.
Turning to `O=C(Cn1cnc2c(cnn2-c2ccc(F)cc2)c1=O)NCCc1ccccc1`, the inhibition is -0.429%.
The same measure for `Cc1cccc(C2c3[nH]c4ccccc4c3CCN2C(=O)c2cc(-c3cccn3C)n[nH]2)n1` (stereo not drawn): -3.12%; for `Cc1nc([N+](=O)[O-])cn1CC(=O)Nc1ccc2c(c1)OCO2`: -7.53%.
The same measure for `O=C(Cn1nc([N+](=O)[O-])nc1Br)NC1CCCCC1`: -1.71%; for `NC(=O)Cc1ccc2c(c1)[nH]c1ccccc12`: 11.9%; for `CCc1nc(SCC(=O)NNC(=O)c2ccc(C)cc2)c2ccccc2n1`: -1.93%.
The same measure for `CC(=O)c1cc(C#N)c(SCC(=O)Nc2nccs2)nc1C`: 65% (active).
Consider `CCC(C)N1C(=S)SC(C)(C)C1N(O)C(=O)NC1CCCCC1` (stereo not drawn), for which the inhibition was -10.6%.
The same measure for `CC(=O)Nc1ccn(Cc2c(F)cccc2Cl)n1`: 64.3% (active).
The same measure for `CC(=O)c1cccc(NC(=O)COc2ccc(S(=O)(=O)N3CCOCC3)cc2)c1`: -10.1%.
Turning to `CCC1CCCCN1C(=S)Nc1ccc(S(=O)(=O)Nc2ncccn2)cc1` (stereo not drawn), the inhibition is 8.74%.
The same measure for `Cn1c(=NC(=O)c2ccco2)sc2cccc(F)c21`: 102% (active).
The same measure for `Cc1cc(C)c(S(=O)(=O)N(C)CC(=O)NCC2CCCO2)c(C)c1` (stereo not drawn): -2.86%; for `O=C(/C=C/c1ccccc1[N+](=O)[O-])NCC1CCCO1` (stereo not drawn): 28%; for `COc1ccc2c(c1)C=CC1(O2)N(CCO)c2ccccc2C1(C)C` (stereo not drawn): 40.8% (active).
The same measure for `CC(=O)c1ccc(S(=O)(=O)N(C)CCCC(=O)N(C)Cc2ccccc2F)cc1`: -5.36%.
For `CC(C)CNS(=O)(=O)c1ccc(C(=O)Nc2ccc3c(c2)OCO3)cc1`, the inhibition is -14.7%.
The same measure for `COc1ccc(OC)c(NC(=S)N2CCc3ccccc3C2)c1`: 46.8% (active).
Take `CCCCC(=O)NCc1ccc(F)cc1`: the inhibition was 21.3%.
The same measure for `Cc1ccc(C(=O)N2CC(=O)Nc3ccc(F)cc3C2c2ccc(F)cc2)cc1` (stereo not drawn): 2.9%; for `Cc1ccc(C(=O)c2ccc(N3CCN(C)CC3)c([N+](=O)[O-])c2)cc1`: 76.3% (active).
Regarding `CCCCSCCCNC(=O)C1CCC(CNS(=O)(=O)c2ccc(NC(C)=O)cc2)CC1` (stereo not drawn), the inhibition was -4.92%.
`COc1cc(-c2n[nH]c(=S)n2Cc2ccccc2)cc(OC)c1OC`: the inhibition is -7.08%.
The same measure for `CCOc1ccc2nc(N(CCCN(C)C)C(=O)c3ccc(C(=O)c4ccccc4)cc3)sc2c1`: -6%; for `COc1cc(N2C(=O)CSC2=S)cc(OC)c1OC`: -9%.
For the compound `CCC(=O)OCCNc1nc(-c2ccccc2)nc2ccccc12`, the inhibition is -14.7%.
The same measure for `O=C1CN(Cc2ccccc2)S(=O)(=O)c2ccccc21`: -2.75%; for `Cc1cc(Cl)ccc1NC(=S)N1CCC(C(N)=O)(N2CCCCC2)CC1`: -10.1%; for `N=c1oc2ccccc2cc1C(=O)NCc1ccccc1`: 52.2% (active).
The same measure for `Cc1ccc(N2CCN(/N=C/c3cccs3)CC2)cc1`: 13.1%; for `CC(=O)Nc1cccc(NC(=O)CSc2nccn2Cc2ccc(F)cc2)c1`: -6.32%.
The same measure for `COc1ccc(C(=O)N2CCCN(C)CC2)c(OC)c1`: -2.8%; for `CSc1ncccc1C(=O)Nc1ccc(C)cn1`: 34%.
For `O=C(Nc1ccn(Cc2ccccc2F)n1)c1ccc(COc2ccc(Cl)cc2Cl)o1`, the inhibition is 21.8%.
Turning to `CCOC(=O)c1oc2c(CN3CCN(C)CC3)c(O)ccc2c(=O)c1-c1ccc(Br)cc1`, the inhibition was 15.8%.
The same measure for `CC(C)C(=O)N1CC(=O)Nc2ccc(F)cc2C1c1ccc(F)cc1` (stereo not drawn): -3.75%; for `CCCn1nc(NS(=O)(=O)c2ccc(F)cc2)c2cc3ccccc3nc21`: -7.87%; for `O=C(Cc1nc2ccccc2[nH]c1=O)c1ccc(Cl)cc1`: 66.3% (active).
As for `CCCCCc1ccc(-c2cn(Cc3ccc4ccccc4c3)nn2)cc1`, the inhibition is -7.01%.
The same measure for `Cc1cc(C)cc(NC(=O)C2CCCN2S(=O)(=O)c2cccc3cccnc23)c1` (stereo not drawn): -0.303%.
For the compound `CCOc1ccc(N(C(=O)c2snc(C(N)=O)c2N)C(C(=O)NCC2CCCO2)c2c[nH]c3ccccc23)cc1` (stereo not drawn), the inhibition was -13.1%.
The same measure for `CCCc1cc(=O)[nH]c(SCC(=O)Nc2sc3c(c2C#N)CCCC3)n1`: -2.72%.
The same measure for `Cc1cccnc1NC(=O)Cn1c(=O)oc2ccccc21`: 30.2%.
Regarding `O=C(NCCc1ccc(Cl)cc1)c1cccc(N2CCCC2=O)c1`, the inhibition was 73.4% (active).
The same measure for `Cc1ccc(NC(=O)OCCNC(=O)c2ccncc2)cc1`: 47.9%; for `CCOc1ccc(NC(=O)N(CC(C)C)CC(C)C)cc1`: 26.1%.

For orientation: inhibition means the drop in the measured response relative to a control, in per cent.

For the origin of these results see PubChem BioAssay AID2315 (National Center for Advancing Translational Sciences (NCATS), 2010).
